According to PubChem BioAssay (NCI):
The panel holds about 83,000 compounds, 20% with a hit somewhere; the sample as a whole holds those more often.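 Cell lines were cultured in 96-well plates, exposed to a single compound concentration, and assessed for percent growth 48 hours later.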 Activity calls are given as the source filed them. How the source made its calls: active means growth percent below 10; inactive means the rest.

Assays:
Assay in all cases: NCI-60 one-dose screen, 48 h (100 = growth as untreated, 0 = no growth, -100 = all killed)
Conditions in all cases: 10 µM unless noted
HCT-15 colon = test system: HCT-15 colon
HT29 colon = test system: HT29 colon
SNB-75 CNS = test system: SNB-75 CNS
SNB-19 CNS = test system: SNB-19 CNS
U251 CNS = test system: U251 CNS
PC-3 prostate = test system: PC-3 prostate
SK-MEL-5 melanoma = test system: SK-MEL-5 melanoma
UACC-62 melanoma = test system: UACC-62 melanoma
LOX IMVI melanoma = test system: LOX IMVI melanoma
SK-MEL-28 melanoma = test system: SK-MEL-28 melanoma
SK-MEL-2 melanoma = test system: SK-MEL-2 melanoma
EKVX NSCLC = test system: EKVX NSCLC
SN12C renal = test system: SN12C renal
UO-31 renal = test system: UO-31 renal
TK-10 renal = test system: TK-10 renal
ACHN renal = test system: ACHN renal
CAKI-1 renal = test system: CAKI-1 renal
A498 renal = test system: A498 renal
CCRF-CEM leukemia = test system: CCRF-CEM leukemia
MOLT-4 leukemia = test system: MOLT-4 leukemia

Measured: growth

COc1cc(Nc2ncccc2NC(=O)c2cn(Cc3cccc(Oc4ccccc4)c3)nn2)cc(OC)c1
inactive: HCT-15 colon 68.7% | HT29 colon 88.8% | SNB-75 CNS 79.9% | SNB-19 CNS 79.6% | U251 CNS 80.2% | PC-3 prostate 66.5% | SK-MEL-5 melanoma 60% | UACC-62 melanoma 65.5% | LOX IMVI melanoma 75.1% | SK-MEL-28 melanoma 83.3% | SK-MEL-2 melanoma 95.7% | EKVX NSCLC 75% | SN12C renal 84.2% | UO-31 renal 50.7% | TK-10 renal 100% | ACHN renal 86.1% | CAKI-1 renal 83.9% | A498 renal 76.2% | CCRF-CEM leukemia 84.5% | MOLT-4 leukemia 59.6%

CCCCCCC(=O)Nc1ncc(Cc2ccc(C)cc2)s1
active: SNB-75 CNS -0.16%
inactive: HCT-15 colon 35.5% | HT29 colon 15.4% | SNB-19 CNS 44.2% | U251 CNS 39% | PC-3 prostate 41.7% | SK-MEL-5 melanoma 36.9% | UACC-62 melanoma 31.1% | LOX IMVI melanoma 44.1% | SK-MEL-28 melanoma 66.5% | SK-MEL-2 melanoma 63.4% | EKVX NSCLC 53.4% | SN12C renal 49.4% | UO-31 renal 44.8% | TK-10 renal 65.8% | ACHN renal 46.3% | CAKI-1 renal 35.2% | A498 renal 19.5% | CCRF-CEM leukemia 21.3% | MOLT-4 leukemia 35.2%

Cc1ccc(C)c2c1C(O)(C#Cc1ccccc1)c1ccccc1C2(O)C#Cc1ccccc1 (stereo not given)
inactive: HCT-15 colon 27.7% | HT29 colon 38.9% | SNB-75 CNS 48.3% | SNB-19 CNS 70.4% | U251 CNS 34.3% | PC-3 prostate 29.4% | SK-MEL-5 melanoma 36.8% | UACC-62 melanoma 53.4% | LOX IMVI melanoma 42.5% | SK-MEL-28 melanoma 80.4% | SK-MEL-2 melanoma 15.9% | EKVX NSCLC 38.5% | SN12C renal 71.5% | UO-31 renal 19.6% | TK-10 renal 58.8% | ACHN renal 49.7% | CAKI-1 renal 71.9% | A498 renal 69.2% | CCRF-CEM leukemia 27.5% | MOLT-4 leukemia 19.5%

COc1cc2ncnc(Nc3ccc(F)c(Cl)c3)c2cc1OCC(=O)N1CCN(c2ccc(F)cc2)CC1
inactive: HCT-15 colon 92.7% | HT29 colon 86.7% | SNB-75 CNS 91.2% | SNB-19 CNS 83.6% | U251 CNS 107% | PC-3 prostate 94.6% | SK-MEL-5 melanoma 98.2% | UACC-62 melanoma 87.9% | LOX IMVI melanoma 93.3% | SK-MEL-28 melanoma 98.4% | SK-MEL-2 melanoma 97.5% | EKVX NSCLC 78.3% | SN12C renal 88.2% | UO-31 renal 44.5% | TK-10 renal 38.2% | ACHN renal 45.9% | CAKI-1 renal 44.8% | A498 renal 72.5% | CCRF-CEM leukemia 113% | MOLT-4 leukemia 85.8%

CCOc1ccc(NC(=O)c2cc(OC)c(OC)c(OC)c2)cc1
active: A498 renal -0.366%
inactive: HCT-15 colon 31.8% | HT29 colon 11.5% | SNB-75 CNS 30.5% | SNB-19 CNS 49.6% | U251 CNS 30.1% | PC-3 prostate 29.9% | SK-MEL-5 melanoma 28.7% | UACC-62 melanoma 35.7% | LOX IMVI melanoma 35.5% | SK-MEL-28 melanoma 66.4% | SK-MEL-2 melanoma 16.1% | EKVX NSCLC 54.1% | SN12C renal 56% | UO-31 renal 52% | TK-10 renal 60.3% | ACHN renal 55.9% | CAKI-1 renal 39.8% | CCRF-CEM leukemia 27.9% | MOLT-4 leukemia 31.6%

Cc1ncc(C(=O)Nc2ccc(CN3CCN(C)CC3)c(C(F)(F)F)c2)cc1C#Cc1cnc(N)c2ccncc12
active: HCT-15 colon -31.8% | HT29 colon -44.8% | SNB-75 CNS -67.7% | SNB-19 CNS -45.6% | U251 CNS -92.7% | PC-3 prostate -50.6% | SK-MEL-5 melanoma -90.8% | UACC-62 melanoma -83.8% | LOX IMVI melanoma -93.3% | SK-MEL-28 melanoma -81.3% | SK-MEL-2 melanoma -55.8% | EKVX NSCLC -18.9% | SN12C renal -26.8% | UO-31 renal -42.2% | TK-10 renal -59% | ACHN renal -64.3% | CAKI-1 renal -56.8% | A498 renal -90.2% | CCRF-CEM leukemia -23.3% | MOLT-4 leukemia -42.5%

CN(Cc1cnc2nc(N)nc(N)c2n1)c1c(Cl)cc(C(=O)NC(CCC(=O)O)C(=O)O)cc1Cl (stereo not given)
active: CAKI-1 renal -20%
inactive: HCT-15 colon 28% | HT29 colon 30.4% | SNB-75 CNS 63.9% | SNB-19 CNS 31.7% | U251 CNS 33.4% | PC-3 prostate 22.5% | SK-MEL-5 melanoma 21.3% | UACC-62 melanoma 16.4% | LOX IMVI melanoma 13.8% | SK-MEL-28 melanoma 63.3% | SK-MEL-2 melanoma 59.8% | EKVX NSCLC 42.4% | SN12C renal 26.3% | UO-31 renal 11.5% | TK-10 renal 36% | ACHN renal 29% | A498 renal 47.7% | CCRF-CEM leukemia 34.8% | MOLT-4 leukemia 25.8%
